# Measured values from PubChem BioAssay.
# “And” between values parts separate entries of the source, which are not always exact repeats. Equal values may be shown once. The source made the active and inactive calls.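 The calls were made as follows, unless noted: active = compounds killing one labelled cell type while sparing the other, by normalised counts and ratio limits, not self-fluorescent; inactive = the rest.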
# Key:
# [1] = stimulators of insulin release from INS-1E, primary screen, cell-based, 5 mM glucose, NPC library (AID 1117329;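 active = compound raises insulin release from rat beta cells at 5 mM glucose, no numeric limit stated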); details: rat INS-1E insulin secretion, at 10 µM, stronger effect = higher value
# [2] = growth inhibition of GSK3B-pretreated HCT116 cells – cell-based, CellTiter-Glo, 0.2 to 20 µM (AID 1117336;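 active = compounds lowering colon cancer cell viability after pretreatment blocking the GSK3B kinase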); details: HCT116 viability after GSK3B inhibitor, at 20 µM, stronger effect = higher value
# [3] = inhibition of endothelial tube formation, primary screen, imaging, VEGF stimulated, CD31 staining, tube area, NPC library (AID 1117340;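 active = compound that reduces growth-factor-driven endothelial tube area in a mixed cell culture, no cutoff stated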); details: VEGF-stimulated ADSC/ECFC co-culture, at 10 µM, stronger effect = higher value
# [4] = GLP1 release stimulators, primary, NCI-H716, NPC library (AID 1117341;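 active = compound raises GLP1 secretion from the human gut endocrine cells, with no numeric limit stated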); details: NCI-H716 cells, at 10 µM, stronger effect = higher value
# [5] = HCT116 colon cancer cell growth inhibition, primary screen, CellTiter-Glo luminescence, NPC library (AID 1117342;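 active = compounds that lower survival of HCT116 colon cancer cells in the luminescence readout, no numeric limit stated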); details: at 20 µM (top of the series)
# [6] = reduced SW480 viability measured with CellTiter-Glo, NPC library, primary (AID 1117343;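 active = compounds that lower viability of the colon cancer cells in the luminescence readout, with no numeric limit stated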); details: CellTiter-Glo luminescence; at 20 µM (top of the series)
# [7] = NPC library primary testing for decreased DLD-1 cell viability via CellTiter-Glo (AID 1117346;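 active = compounds that lower survival of DLD-1 colon cancer cells in the luminescence readout, no cutoff given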); details: DLD-1 viability, CellTiter-Glo luminescence; at 20 µM (top of the series)
# [8] = biological target: 6-phosphogluconate dehydrogenase, decarboxylating (Homo sapiens) (UniProt P52209); assay: inhibition of human phosphogluconate dehydrogenase – biochemical, recombinant enzyme, NADPH absorbance, primary screen (AID 1159550;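 active = at least 20% inhibition of 6-phosphogluconate dehydrogenase activity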); details: recombinant 6PGD, NADPH absorbance 341 nm; at 10 µM; stronger effect = higher value
# Sequence of 6-phosphogluconate dehydrogenase, decarboxylating (Homo sapiens) (P52209 whole entry, looked up): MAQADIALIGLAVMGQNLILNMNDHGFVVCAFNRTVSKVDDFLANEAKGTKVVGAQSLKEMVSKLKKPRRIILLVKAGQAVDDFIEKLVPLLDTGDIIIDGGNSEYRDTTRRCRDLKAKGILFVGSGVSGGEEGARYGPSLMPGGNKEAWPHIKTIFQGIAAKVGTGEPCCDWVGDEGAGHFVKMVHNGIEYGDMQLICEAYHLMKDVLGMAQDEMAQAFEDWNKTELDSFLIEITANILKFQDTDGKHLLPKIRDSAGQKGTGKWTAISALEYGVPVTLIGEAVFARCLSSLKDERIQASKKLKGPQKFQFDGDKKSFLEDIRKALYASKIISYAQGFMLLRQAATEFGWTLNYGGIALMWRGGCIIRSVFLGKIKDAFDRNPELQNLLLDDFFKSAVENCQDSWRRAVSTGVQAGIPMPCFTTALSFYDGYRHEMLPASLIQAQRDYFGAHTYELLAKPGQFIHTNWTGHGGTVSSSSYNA
# [9] = EMT-state selective cytotoxicity in co-culture – imaging, PC-3E GFP, TEM4-18 mCherry, primary screen (AID 1345086); details: PC-3E GFP / TEM4-18 mCherry co-culture, imaging cell counts, at 1 µM; for red/green cell ratio (normalised): actives lie on both sides, counts scaled to control wells, 1 = unselective;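 as to all read-outs here: cells exposed to compound for 72 h before imaging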;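 as to red/green cell ratio (normalised): normalised mesenchymal count divided by normalised epithelial count so high means epithelial killing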
# [10] = measured here: epithelial PC-3E GFP cell survival
# [11] = measured here: mesenchymal TEM4-18 mCherry cell survival
Structure (SMILES),insulin secretion stimulation [1],viability decrease [2],tube area decrease [3],GLP1 secretion stimulation [4],inhibition of viability [5],viability decrease (inhibition) [6],viability decrease (inhibition) [7],inhibition [8],red/green cell ratio (normalised) [9],"normalised cell number [9, 10]","normalised cell number [9, 11]"
C[N+](C)(C)CCCCCC[N+](C)(C)C,0.75% (inactive),10.7% (inactive),-10.2% (inactive),-1.6% (inactive),13.3% (inactive),-4.3% (inactive),5.4% (inactive),12.6% (inactive),0.92 (inactive),1.09,1
CN(C)[C@@H]1C(=O)C(C(N)=O)=C(O)[C@@]2(O)C(=O)C3=C(O)c4c(O)ccc(Cl)c4[C@@H](O)[C@H]3C[C@@H]12,0.9% (inactive),-29.7% (inactive),17.3% (inactive),10.2% (inactive),57% (active),107% (active),94.7% (active),0.718% (inactive),0.96 (inactive) and 1.05 (inactive),1.09 and 1.32,1.05 and 1.38
O=C(CCBr)N1CCN(C(=O)CCBr)CC1,-2.1% (inactive),56.1% (active),60.5% (active),-4.4% (inactive),-0.5% (inactive),3.9% (inactive),-14% (inactive),-1.69% (inactive),1.19 (inactive),1.07,1.28
CN(C)CCCN1c2ccccc2Sc2ccccc21,14.5% (inactive),-76.1% (inactive),12.3% (inactive),9.2% (inactive),39.3% (inactive),95.8% (active),14.3% (inactive),6.03% (inactive),1.19 (inactive),1.03,1.24
NC[C@H]1O[C@H](O[C@H]2[C@H](O)[C@@H](O[C@H]3O[C@H](CO)[C@@H](O)[C@H](N)[C@H]3O)[C@H](N)C[C@@H]2N)[C@H](N)[C@@H](O)[C@@H]1O,-0.7% (inactive),-7.8% (inactive),-8.4% (inactive),1.5% (inactive),9.9% (inactive),6.5% (inactive),-1.7% (inactive),5.79% (inactive),1.19 (inactive),1.1,1.31
Cc1cc(O)cc(C)c1Cl,2% (inactive),-11% (inactive),-5.3% (inactive),-2% (inactive),18.1% (inactive),28.5% (inactive),9.3% (inactive),0.336% (inactive),1.31 (inactive),0.7,0.93
CC1(C)S[C@@H]2[C@H](NC(=O)C(C(=O)O)c3ccccc3)C(=O)N2[C@H]1C(=O)O (stereo partly specified),-0.6% (inactive),-17.4% (inactive),-10.8% (inactive),-0.3% (inactive),-4.4% (inactive),-13% (inactive),-17.8% (inactive),-9.55% (inactive),1.24 (inactive),0.99,1.23
C[C@H](N)[C@H](O)c1cccc(O)c1,-3.4% (inactive),-13.4% (inactive),12.1% (inactive),-3.4% (inactive),-3.1% (inactive),37.4% (inactive),1.5% (inactive),13.9% (inactive),1.4 (inactive),0.79,1.1
CC(=O)OC/C=C(C)/C=C/C=C(C)/C=C/C1=C(C)CCCC1(C)C,3% (inactive),-11.9% (inactive),0.2% (inactive),5.9% (inactive),2.7% (inactive),-5.5% (inactive),-3.2% (inactive),-10.8% (inactive),0.94 (inactive),1,0.94
CCn1cc(C(=O)O)c(=O)c2cnc(N3CCCC3)nc21,-0.4% (inactive),-29.5% (inactive),1.8% (inactive),1.2% (inactive),0% (inactive),11.2% (inactive),-1.2% (inactive),5.15% (inactive),0.88 (inactive),1,0.88
CC1(C)S[C@@H]2[C@H](NC(=O)[C@H](N)c3ccccc3)C(=O)N2[C@H]1C(=O)O,-0.2% (inactive),-19% (inactive),16.3% (inactive),1.2% (inactive),-2.8% (inactive),-8.7% (inactive),-9.6% (inactive),9.14% (inactive),0.91 (inactive),1.22,1.12
COc1cc(C(=O)NCc2ccc(OCCN(C)C)cc2)cc(OC)c1OC,2.5% (inactive),19.5% (inactive),16.6% (inactive),-2.4% (inactive),-8.75% (inactive),-11.4% (inactive),-8.9% (inactive),10.5% (inactive),0.88 (inactive),1.34,1.18
CCCCOc1ccc(C(=O)CCN2CCCCC2)cc1,2.3% (inactive),55.8% (active),12.5% (inactive),-0.1% (inactive),59.9% (active),59.5% (active),31.3% (inactive),9.17% (inactive),1.3 (inactive),1.09,1.41
CN(C)CCC(c1ccccc1)c1ccccn1 (stereo unspecified),1.3% (inactive),-40.9% (inactive),1.9% (inactive),1.5% (inactive),3.55% (inactive),12.1% (inactive),-7.2% (inactive),-0.335% (inactive),1.11 (inactive),0.86,0.95
CO[C@]12C[C@@H](COC(=O)c3cncc(Br)c3)CN(C)[C@@H]1Cc1cn(C)c3cccc2c13,8.2% (inactive),8.4% (inactive),0.8% (inactive),7.1% (inactive),43.7% (inactive),76.9% (active),23.6% (inactive),6.31% (inactive),1.03 (inactive),0.95,0.99
CN1CCOC(c2ccccc2)c2ccccc2C1 (stereo unspecified),1.8% (inactive),-52.9% (inactive),0.9% (inactive),4% (inactive),12.4% (inactive),40.1% (inactive),-7.2% (inactive),5.09% (inactive),1.19 (inactive),0.43,0.51
NC(=O)NC1NC(=O)NC1=O (stereo unspecified),-2.3% (inactive),-10.1% (inactive),1.2% (inactive),-1.2% (inactive),8% (inactive),0.3% (inactive),-6.65% (inactive),4.15% (inactive),1.05 (inactive),1.06,1.11
Cc1c(N(C)C)c(=O)n(-c2ccccc2)n1C,0.4% (inactive),-152% (inactive),8.4% (inactive),-1.9% (inactive),-13.5% (inactive),-4.8% (inactive),-6.4% (inactive),13.9% (inactive),0.85 (inactive),1.18,1
CCCCC1(COC(=O)CCC(=O)O)C(=O)N(c2ccccc2)N(c2ccccc2)C1=O,2.3% (inactive),10.8% (inactive),-1.7% (inactive),-1.7% (inactive),0.4% (inactive),-17.1% (inactive),9.4% (inactive),-3.37% (inactive),0.91 (inactive),0.96,0.87
CCCCOC(=O)c1ccc(N)cc1,0.4% (inactive),27.7% (inactive),20.7% (inactive),0.1% (inactive),-21.1% (inactive),118% (active),59.9% (active),-3.52% (inactive),1.07 (inactive),0.97,1.04
CN1CCN(C(c2ccccc2)c2ccccc2)CC1,5.5% (inactive),-48% (inactive),22.5% (inactive),2.2% (inactive),7.1% (inactive),4.5% (inactive),-11.9% (inactive),-2.54% (inactive),1.46 (inactive),1.05,1.54
CC(Cc1cccc(C(F)(F)F)c1)NCCOC(=O)c1ccccc1 (stereo unspecified),3% (inactive),-38.7% (inactive),0.6% (inactive),2.6% (inactive),18.1% (inactive),51.4% (active),28.7% (inactive),16.1% (inactive),0.76 (inactive),1.26,0.95
CCOC(N)=O,0.8% (inactive),-12.6% (inactive),14.2% (inactive),-2.3% (inactive),3.77% (inactive),5.1% (inactive),-11.6% (inactive),-22.6% (inactive),1.16 (inactive),0.95,1.1
Nc1ccc(S(=O)(=O)NC(=O)c2ccccc2)cc1,-1.7% (inactive),-10.1% (inactive),-16.9% (inactive),0.6% (inactive),0.2% (inactive),-9.5% (inactive),-14.3% (inactive),-6.69% (inactive),1.62 (inactive),0.9,1.46
O=C(O)c1ccccc1C(=O)Nc1ccc(S(=O)(=O)Nc2nccs2)cc1,-2.1% (inactive),-13.1% (inactive),3.3% (inactive),1.4% (inactive),-16.3% (inactive),20.3% (inactive),-5.15% (inactive),5.34% (inactive),1 (inactive),1.18,1.17
Oc1cccc(O)c1,-1.9% (inactive),-0.8% (inactive),21% (inactive),-2.3% (inactive),8% (inactive),78.9% (active),2.6% (inactive),-5.12% (inactive),1.34 (inactive),0.71,0.95
